# USP17 block – inhibitors of human USP17 deubiquitinase; Ubiquitin carboxyl-terminal hydrolase 17-like protein 5 (Homo sapiens), A8MUK1; purified USP17, Ub-rhodamine cleavage fluorescence, 3 h; inhibition, % at 50 µM; actives 6.5% (n = 47,000)
# Target sequence (A8MUK1 whole entry, looked up): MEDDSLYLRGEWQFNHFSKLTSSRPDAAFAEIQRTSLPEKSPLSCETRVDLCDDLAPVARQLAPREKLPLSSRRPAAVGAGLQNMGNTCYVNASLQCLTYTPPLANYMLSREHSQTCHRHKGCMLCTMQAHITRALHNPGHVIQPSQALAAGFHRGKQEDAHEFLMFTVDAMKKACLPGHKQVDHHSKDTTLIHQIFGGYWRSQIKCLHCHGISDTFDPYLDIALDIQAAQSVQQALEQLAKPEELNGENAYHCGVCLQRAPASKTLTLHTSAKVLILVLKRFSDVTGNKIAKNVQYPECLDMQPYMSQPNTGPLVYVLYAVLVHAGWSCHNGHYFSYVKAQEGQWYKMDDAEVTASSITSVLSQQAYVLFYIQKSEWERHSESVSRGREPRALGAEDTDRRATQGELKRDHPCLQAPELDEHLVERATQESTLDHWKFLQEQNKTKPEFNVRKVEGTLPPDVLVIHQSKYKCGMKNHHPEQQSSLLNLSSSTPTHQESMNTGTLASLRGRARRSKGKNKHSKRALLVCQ
# USP30 inh – inhibitors of human USP30 deubiquitinase | Ubiquitin carboxyl-terminal hydrolase 30 (Homo sapiens), Q70CQ3 | purified USP30, Ub-rhodamine cleavage fluorescence | inhibition, % at 25 µM | actives 5.3% (n = 47,000)
# USP28 inh – inhibitors of human USP28 deubiquitinase; AID 1645857, 2021; actives 3% (n = 47,000); Ubiquitin carboxyl-terminal hydrolase 28 (Homo sapiens), Q96RU2; inhibition, % at 25 µM; purified USP28, Ub-rhodamine cleavage fluorescence, 30 min
# The depositor's hits bear a star; i = inactive; . = no result given. In the library only some 11% were active in any assay of this set; here they are far more common. Rule as the data show it: active = inhibition above about 30%; inactive = the rest.
SMILES,USP17 block,USP30 inh,USP28 inh
Cc1ccccc1NC(=O)CCc1cccc2[nH]ccc12,13.6,7.6,-0.6
Cc1cccc(NC(=O)C(=O)NCc2ccccn2)c1C,2.7,-0.4,-0.4
CCCC(=O)Nc1nc2ccc(CCC(=O)NCc3ccccc3)cc2s1,4.0,-15.9,2.1
Cc1ccc(-c2cc(C(=O)Nc3ccccc3Cl)[nH]n2)c(O)c1C,0.1,28.5,-4.2
COc1cccc(NC(=O)CSc2nnc(-c3ccc(OC)c(OC)c3)c(-c3ccc(OC)c(OC)c3)n2)c1,-17.0,-21.8,-15.2
Cc1cc(NC(=O)C(=O)NCC2CCN(C(C)C)CC2)no1,9.7,33.3*,2.3
COc1cc(C2CC(=O)c3cnc(N4CCc5ccccc54)nc3C2)cc(OC)c1OC (stereo unspecified),-6.7,-60.3,-9.0
Cc1cc2n(n1)CCCN2C(=O)CCC(=O)Nc1ccc(F)cc1Cl,2.3,0.3,6.6
CSc1ccccc1NC(=O)c1nnn2cc(C)[nH]c(=O)c12,-23.1,3.2,1.9
CCCCCC(O)(c1ccc(O)cc1)C(CN1CCOCC1)c1ccccc1 (stereo unspecified),-16.1,-28.7,-16.0
Cc1nnc(NC(=O)C2CCN(S(=O)(=O)c3ccc4c(c3)CCC4)CC2)o1,-15.8,17.8,3.8
CCOc1ccc(CC(=O)Nc2ccc(-c3cn4cccnc4n3)cc2)cc1,67.8*,-22.0,43.8*
Cc1ccc(-c2ncc(NC(=O)Cc3ccccc3F)cn2)cc1,4.3,5.0,2.4
CNC(=O)[C@@]12CCC3(CCN(C(=O)c4cccnc4)CC3)[C@@H]1CN(C(C)=O)C2,-16.6,-16.3,-0.4
Fc1cc(F)cc(-c2noc3ncnc(N4CCOCC4)c23)c1,-1.2,10.0,3.7
Cc1cccc(NC(=O)Cn2c(=O)n(CC(=O)NCCc3ccccc3)c(=O)c3ccccc32)c1C,21.7,48.1*,13.0
O=[N+]([O-])c1ccc(NCc2ccc(-c3cccs3)s2)nc1,15.7,-14.8,65.0*
CCC(=O)N1CCc2cc(CNS(=O)(=O)c3ccccc3)ccc21,20.6,5.3,20.0
Cc1nnc2cc(N3CCN(S(=O)(=O)c4ccccc4F)CC3)cnn12,19.4,23.8,15.5
Cc1sc(NC(=O)c2ccc(S(=O)(=O)N3CCc4ccccc4C3)cc2)c(C(N)=O)c1C,8.2,-21.1,3.3
Cc1ccc(-n2cc(C(=O)N3CCN(c4ccccc4)CC3)nn2)cc1,39.8*,43.7*,10.1
O=C(NCc1ccc2c(c1)OCO2)C1(c2ccccc2)CCCC1,-8.3,-2.6,-2.5
Cc1cc(C(=O)N2CCCCC2)c2c(=O)n(Cc3ccc4nonc4c3)c(=O)n(C)c2n1,33.7*,-19.9,7.9
CC(C)CNC(=O)C1Cn2ccnc2C2(CCN(C(=O)C3CCC3)CC2)O1 (stereo unspecified),-7.3,-0.3,-0.5
Cc1ccc(Cn2c(=O)c3ccccc3n3c(CCC(=O)NCCN4CCOCC4)nnc23)cc1,0.1,13.0,8.4
SMILES,USP17 block,USP30 inh,USP28 inh
Cc1ccc(C)n1-c1ccsc1-c1cc(N)n[nH]1,16.9,-29.4,-9.5
CCOC(=O)c1cc(-c2ccccc2)sc1NC(=O)CNc1cccc(C(C)=O)c1,-2.2,-7.9,-2.7
Cc1ccc(C)c(CSc2cn(CC(=O)N3CCC(C)CC3)c3ccccc23)c1,12.2,12.7,11.2
Cc1ccc(-n2cc(C(=O)NCc3ccccn3)nn2)cc1C,9.3,18.0,11.9
Cc1ccc(Cn2nnc(C(=O)N3CCSCC3)c2-n2cccc2)cc1,10.5,17.6,22.0
O=C(/C=C/c1ccc(F)cc1)N1CCC(Cc2ccccc2)CC1,35.9*,51.4*,32.7*
COc1cc(CC(=O)N(c2cccc(Cl)c2)c2nc3ccccc3s2)cc(OC)c1OC,3.6,10.5,6.5
COc1ccc(NC(=O)C2CCCN(S(=O)(=O)N3CCC(C)CC3)C2)c(OC)c1 (stereo unspecified),3.2,-12.0,-5.3
CC(NC(=O)COCc1cc(-c2ccc(F)cc2)on1)c1ccccc1 (stereo unspecified),0.5,14.7,12.9
N#Cc1cccc(NC(=O)N2CCC(c3nc4c(nnn4Cc4ccc(F)cc4)c(=O)[nH]3)CC2)c1,27.6,15.1,19.0
COc1ccccc1C(=O)N1C[C@H]2NC(=O)c3ccccc3C(=O)[C@@]2(C)C1,4.7,12.5,-3.7
COc1ccc(CCNC(=O)c2ccc(Cn3c(=O)c4ccccc4n(Cc4cc(=O)n5ccccc5n4)c3=O)cc2)cc1OC,66.1*,50.2*,29.5
COc1ccccc1CNC(=O)CCn1c(=O)c2ccccc2n(Cc2cccc([N+](=O)[O-])c2)c1=O,6.3,27.7,6.6
Cc1ccc(-c2cc(C(=O)Nc3cccc(C)c3)[nH]n2)cc1,-82.9,-75.7,-12.3
O=C(/C=C/c1ccc(Br)cc1)N1CCc2ccccc2C1,35.1*,-8.6,0.3
CC(C)n1ccc(-c2cc(C(=O)N3CCN(C)CC3)c3ccccn23)n1,-160.8,i,-245.8
CN(Cc1ccccc1F)C(=O)c1ccc(-c2ccccc2F)o1,.,-0.4,18.4
CC(=O)N1CCCn2c(nc3ccccc32)C1Cc1ccccc1 (stereo unspecified),-3.6,12.0,4.9
O=C(COc1ccc(Cl)cc1)NCc1nnc(SCC(=O)Nc2nc3ccccc3s2)o1,32.8*,-74.5,15.8
COc1cccc(NC(=O)CSc2nnc(-c3cc4cccc(OC)c4o3)n2C)c1,59.9*,49.8*,6.9
Cc1c(-c2ccccc2)c(=O)oc2cc(OC(=O)c3cccs3)ccc12,-1.9,-0.1,-6.2
CCN1CCN(C(=O)Cn2c(=O)n(-c3ccccc3)c3ncccc32)CC1,4.8,-0.2,-4.3
Cc1cc(C)n(-c2cccc(C(=O)Nc3ccc4c(c3)CCN4S(C)(=O)=O)c2)n1,8.4,-9.7,79.7*
Cc1cnc(-c2nnc(C3CCCCN3S(=O)(=O)c3ccccc3)o2)cn1 (stereo unspecified),-8.3,-5.3,-0.8
COc1ccc(C(C(=O)NC2CCCCC2)N(C(=O)CCCC(=O)Nc2ccccn2)c2ccccc2C)cc1 (stereo unspecified),56.4*,10.8,5.8
SMILES,USP17 block,USP30 inh,USP28 inh
Cc1ccc(NC(=O)c2cc(-c3ccncc3)n[nH]2)c(Cl)c1,63.9*,82.8*,60.0*
Cn1c(COc2ccccc2)nnc1SCc1cc(=O)c2cc(Cl)ccc2[nH]1,7.6,4.3,-11.0
COc1ccccc1CNC(=O)CCCn1c(=O)c2ccccc2n(CC(=O)N2CCN(c3ccccc3)CC2)c1=O,57.3*,-1.7,-6.3
CC(=O)Nc1nsc(N2CCC(C(=O)NCc3ccccc3Cl)CC2)n1,4.5,7.3,9.0
COc1cccc(CNC(=O)c2ccccc2OCc2ccccc2)c1,31.2*,40.6*,18.7
O=C(NCc1cccc(C(F)(F)F)c1)c1ccc(-n2cccn2)nc1,6.6,31.6*,5.8
COc1cc2c(oc(=O)c3cc(C)cc(OC)c32)c2c([C@@H]3OC(C)[C@@H](O)[C@@](C)(O)C3O)ccc(O)c12 (stereo partly specified),78.9*,-51.4,14.5
COc1ccc(S(=O)(=O)Nc2ccc3nn(C)cc3c2)cc1,33.7*,-62.9,-13.0
COc1ccccc1CNC(=O)CCc1cn(Cc2ccc(Cl)cc2)c2ccccc12,32.2*,-0.2,9.2
O=C(NCc1ccc2c(c1)OCO2)c1nc(CS(=O)(=O)c2ccccc2)no1,-22.9,-32.2,0.7
COc1ccc(CN2CCN(C(C)c3nnc(-c4ccc(F)cc4)o3)CC2)cc1OC (stereo unspecified),-0.8,-8.1,2.6

# From PubChem BioAssay
